Results on three compounds are retold here after PubChem BioAssay (EPA / NIEHS).

As usually defined, the AC50 is the concentration giving half of the maximal activity seen.

Calls of active or inactive are those of the source. How the source made its calls: active means hit-call score of the fitted dose curve at least 0.9, where 1 is the maximum; inactive means score below 0.9.

Test [1] in a line: ATG_GLI_CIS: Attagene CIS-FACTORIAL HepG2 Assay for human Zinc Finger Protein GLI1 (AID 2282945). The note with it: HepG2, Attagene cis-factorial reporter mRNA, GLI element; actives raise or lower the signal. A digest of the protocol: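 Bidirectional curve fits relative to DMSO, using reporter mRNA levels from RT-PCR plus capillary electrophoresis. Cells were HepG2 transiently carrying cis-regulated reporter constructs, harvested 24 h after dosing.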

Test [2] concerns the target Bile acid receptor (Homo sapiens) (UniProt Q96RI1). Kind of test: ATG_IR1_CIS: Attagene CIS-FACTORIAL HepG2 Assay for human Nuclear Receptor Subfamily 1 Group H Member 4 (NR1H4), IR1 submotif (AID 2282946). The conditions noted are these: IR1 reporter transcription, actives raise or lower the signal. In a few lines:
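HepG2 cells transiently transfected with multiplexed cis-element reporter units read endogenous transcription factor activity. After 24 h compound exposure, reporter mRNA was quantified by RT-PCR, fluorescent labelling, HpaI digestion and capillary electrophoresis; bidirectional fitting versus DMSO baseline.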

Test [3] can be described thus: ATG_ISRE_CIS: Attagene CIS-FACTORIAL HepG2 Assay for human Interferon Regulatory Factor 1 (IRF1) binding to an Interferon-Stimulated Response Element (ISRE) (AID 2282948). The conditions noted are these: HepG2 ISRE cis-reporter (Attagene), mRNA transcription readout; actives raise or lower the signal. In a few lines:
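Endogenous transcription factor activity read as reporter transcript abundance via RT-PCR and capillary electrophoresis. HepG2 cells transiently transfected, 24 h chemical exposure. Gain or loss fitted against DMSO baseline.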

The nature of test [4]: ATG_M_32_CIS: Attagene CIS-FACTORIAL HepG2 Assay for M32 Transcription Factor (Internal Marker) (AID 2282949).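 Further: background control marker of the multiplexed CIS panel rather than a real target.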 The conditions noted are these: HepG2 Attagene cis-factorial M32 reporter, mRNA; actives raise or lower the signal. In a few lines:
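HepG2 human liver cells transiently transfected with cis-promoter-driven multiple reporter transcription units, dosed 24 h. Reporter mRNA quantified by RT-PCR, FAM-labelled primer extension, HpaI digest and capillary electrophoresis; bidirectional fit versus DMSO baseline.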

Test [5] can be described thus: ATG_M_06_CIS: Attagene CIS-FACTORIAL HepG2 Assay for M06 Transcription Factor (Internal Marker) (AID 2282950). The note with it: HepG2 Attagene CIS-FACTORIAL M06 internal marker reporter; actives raise or lower the signal. In a few lines: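 Measured 24 h post-dosing in transiently transfected HepG2 cells, this internal-marker endpoint reports reporter mRNA via RT-PCR with fluorescent primer extension and capillary electrophoresis. DMSO served as negative control and baseline for bidirectional fitting.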

For test [6], the target named is Hypoxia-inducible factor 1-alpha (Homo sapiens) (UniProt Q16665). Briefly: ATG_HIF1a_CIS: Attagene CIS-FACTORIAL HepG2 Assay for human Hypoxia Inducible Factor 1 (HIF1A) (AID 2282951). The note with it: HepG2 Attagene cis-factorial HIF1a reporter transcription; actives raise or lower the signal. In a few lines:
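Dosed 24 h, transfected HepG2 cells yielded total RNA whose reporter transcripts were RT-PCR-amplified and sized by capillary electrophoresis using fluorescent labelling; DMSO defined baseline, with gain and loss of signal both fitted.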

Test [7] concerns the target Hepatocyte nuclear factor 6 (Homo sapiens) (UniProt Q9UBC0). Kind of test: ATG_HNF6_CIS: Attagene CIS-FACTORIAL HepG2 Assay for human Hepatocyte Nuclear Factor 6 (HNF6) (AID 2282952). The conditions noted are these: HepG2 Attagene cis-factorial HNF6 reporter transcription; actives raise or lower the signal. In a few lines: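 Endogenous transcription factor activity in human HepG2 liver cells was captured through cis-regulated reporter constructs. After 24 h treatment, reporter mRNA was measured by RT-PCR with capillary electrophoresis, and activity was fitted in both directions relative to DMSO.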

Test [8] addresses Heat shock factor protein 1 (Homo sapiens) (UniProt Q00613). Briefly: ATG_HSE_CIS: Attagene CIS-FACTORIAL HepG2 Assay for human Heat Shock Transcription Factor 1 (HSE) (AID 2282953). The conditions noted are these: HepG2 HSE cis-reporter, Attagene RNA transcription; actives raise or lower the signal. A digest of the protocol:
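Reporter mRNA induction in HepG2 is measured 24 h after dosing, using transiently transfected multiplexed cis-regulated reporter units. Signal comes from capillary electrophoresis of labelled RT-PCR products, with DMSO as negative control.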

A short description of test [9]: ATG_MRE_CIS: Attagene CIS-FACTORIAL HepG2 Assay for human Metal Responsive Element (MRE) (AID 2282954). The conditions noted are these: HepG2 MRE cis-reporter transcription, Attagene multiplex; actives raise or lower the signal. A digest of the protocol:
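Endogenous MRE-dependent transcription read as reporter mRNA in transiently transfected human HepG2 cells at 24 h. RNA reverse-transcribed, PCR-amplified, labelled and resolved by capillary electrophoresis; gain or loss relative to DMSO.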

A short description of test [10]: ATG_PBREM_CIS: Attagene CIS-FACTORIAL HepG2 Assay for human Phenobarbital-responsive Enhancer Module (PBREM) (AID 2282955). The note with it: HepG2 PBREM cis-reporter, Attagene multiplexed transcription; actives raise or lower the signal. A digest of the protocol:
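Transfected liver-derived HepG2 cells exposed 24 h; PBREM reporter transcript quantified via RT-PCR and capillary electrophoresis, with activity in either direction referenced to DMSO.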

For test [11], the target named is Paired box protein Pax-6 (Homo sapiens) (UniProt P26367). Kind of test: ATG_Pax6_CIS: Attagene CIS-FACTORIAL HepG2 Assay for human Paired Box 6 (PAX6) (AID 2282956). The conditions noted are these: HepG2 CIS-FACTORIAL PAX6 reporter transcription, RNA readout; actives raise or lower the signal. In a few lines:
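Read-out is reporter transcript level, measured by RT-PCR with fluorescent primer extension and capillary electrophoresis after 24 h dosing of transfected HepG2 cells. Activity in either direction fitted relative to DMSO control.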

Test [12] is described as follows: ATG_PXRE_CIS: Attagene CIS-FACTORIAL HepG2 Assay for human Pregnane X Receptor Element (PXRE) (AID 2282957). The note with it: HepG2 Attagene CIS-FACTORIAL PXRE reporter, mRNA; actives raise or lower the signal. A digest of the protocol: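 Endogenous transcription factor activity in HepG2 was gauged through induction of reporter mRNA driven by a cis-regulating promoter element, sampled 24 h post-treatment. Activity was fitted in both directions against DMSO negative control.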

Test [13] in a line: ATG_PPRE_CIS: Attagene CIS-FACTORIAL HepG2 Assay for human Peroxisome Proliferator-activated Response Element (PPRE) (AID 2282958). The note with it: HepG2 PPRE cis-element reporter, Attagene transcription factor profiling; actives raise or lower the signal. A digest of the protocol: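 Measured endpoint: PPRE-controlled reporter mRNA, detected by RT-PCR and capillary electrophoresis fluorescence, from transiently transfected HepG2 cells 24 h after dosing. Curves fitted in both directions using DMSO baseline.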

A short description of test [14]: ATG_RORE_CIS: Attagene CIS-FACTORIAL HepG2 Assay for human RAR-related Orphan Receptor Element (RORE) (AID 2282959). The note with it: HepG2 Attagene cis-factorial RORE reporter, mRNA; actives raise or lower the signal. A digest of the protocol:
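Transiently transfected HepG2 reporter cells were treated 24 h. Reporter transcripts were detected by RT-PCR and capillary electrophoresis, with bidirectional fitting against DMSO.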

Test [15] is described as follows: ATG_Sox_CIS: Attagene CIS-FACTORIAL HepG2 Assay for human SRY-box transcription factor (SOX) (AID 2282960). The conditions noted are these: HepG2 Attagene cis-factorial SOX reporter, mRNA; actives raise or lower the signal. In a few lines:
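Gain- or loss-of-signal endpoint, fitted bidirectionally with DMSO as negative control. Based on reporter mRNA from transfected HepG2 cells harvested 24 h post-treatment and quantified via RT-PCR and capillary electrophoresis.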

Test [16] addresses Transcription factor Sp1 (Homo sapiens) (UniProt P08047). Briefly: ATG_Sp1_CIS: Attagene CIS-FACTORIAL HepG2 Assay for human Specificity Protein 1 (Sp1) (AID 2282961). The note with it: HepG2 Sp1 cis-reporter transcription, actives raise or lower the signal. A digest of the protocol: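 Endpoint reflects endogenous Sp1 transcriptional activity, not an exogenous fusion protein: HepG2 cells with transfected cis-regulated reporters, 24 h dosing, RT-PCR/capillary electrophoresis mRNA read-out, DMSO-normalised bidirectional fit.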

Test [17] is described as follows: ATG_SREBP_CIS: Attagene CIS-FACTORIAL HepG2 Assay for human Sterol Regulatory Element Binding (SREBP) (AID 2282962). The note with it: HepG2 Attagene cis-factorial SREBP reporter, mRNA; actives raise or lower the signal. In a few lines: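 Endogenous SREBP activity read as cis-element-driven reporter transcript in transiently transfected HepG2, 24 h post-dosing; quantified via RT-PCR plus capillary electrophoresis of fluorescent fragments. Gain or loss of signal fitted relative to DMSO baseline.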

Test [18] has as its target Signal transducer and activator of transcription 3 (Homo sapiens) (UniProt P40763). Briefly: ATG_STAT3_CIS: Attagene CIS-FACTORIAL HepG2 Assay for human Signal Transducer and Activator of Transcription 3 (STAT3) (AID 2282963). The conditions noted are these: HepG2, Attagene cis-factorial STAT3 reporter transcription; actives raise or lower the signal. A digest of the protocol: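 Readout is reporter transcript quantified by RT-PCR and capillary electrophoresis, with 6-FAM primer extension and HpaI digestion. Total RNA is taken 24 h after dosing transiently transfected HepG2 carrying cis-regulated reporter units. Bidirectional fit against DMSO.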

Test [19] in a line: ATG_TA_CIS: Attagene CIS-FACTORIAL HepG2 Assay for human TA Basal Promoter (AID 2282964). The conditions noted are these: HepG2 Attagene CIS-factorial TA basal promoter reporter; actives raise or lower the signal. A digest of the protocol: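 Cis-factorial format in HepG2: reporters report endogenous factors, not chimeric Gal4 fusions. After 24 h treatment, reporter transcripts were measured by RT-PCR-capillary electrophoresis fluorescence, analysed bidirectionally versus DMSO.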

A short description of test [20]: ATG_GRE_CIS: Attagene CIS-FACTORIAL HepG2 Assay for human Glucocorticoid Response Elements (GRE) (AID 2282947). The note with it: HepG2 GRE cis-reporter, Attagene multiplex mRNA; actives raise or lower the signal. A digest of the protocol:
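Reporter transcripts read by RT-PCR with capillary electrophoresis fluorescence after a 24 h chemical exposure of HepG2 cells transiently transfected with multiple cis-element reporter units. Gain or loss fitted against DMSO.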

Chain of Paired box protein Pax-6 (Homo sapiens) (P26367 whole entry, looked up): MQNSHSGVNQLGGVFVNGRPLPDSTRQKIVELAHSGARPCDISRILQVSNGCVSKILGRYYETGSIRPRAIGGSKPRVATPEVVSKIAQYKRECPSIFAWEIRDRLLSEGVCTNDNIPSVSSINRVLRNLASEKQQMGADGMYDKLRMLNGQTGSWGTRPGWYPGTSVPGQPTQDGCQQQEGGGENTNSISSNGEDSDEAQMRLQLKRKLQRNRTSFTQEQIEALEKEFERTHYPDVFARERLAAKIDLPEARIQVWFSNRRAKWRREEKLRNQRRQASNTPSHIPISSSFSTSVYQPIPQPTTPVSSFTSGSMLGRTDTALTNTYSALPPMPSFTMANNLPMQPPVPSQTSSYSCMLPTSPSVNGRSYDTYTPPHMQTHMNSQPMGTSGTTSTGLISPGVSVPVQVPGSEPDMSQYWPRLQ
Chain of Heat shock factor protein 1 (Homo sapiens) (Q00613 whole entry, looked up): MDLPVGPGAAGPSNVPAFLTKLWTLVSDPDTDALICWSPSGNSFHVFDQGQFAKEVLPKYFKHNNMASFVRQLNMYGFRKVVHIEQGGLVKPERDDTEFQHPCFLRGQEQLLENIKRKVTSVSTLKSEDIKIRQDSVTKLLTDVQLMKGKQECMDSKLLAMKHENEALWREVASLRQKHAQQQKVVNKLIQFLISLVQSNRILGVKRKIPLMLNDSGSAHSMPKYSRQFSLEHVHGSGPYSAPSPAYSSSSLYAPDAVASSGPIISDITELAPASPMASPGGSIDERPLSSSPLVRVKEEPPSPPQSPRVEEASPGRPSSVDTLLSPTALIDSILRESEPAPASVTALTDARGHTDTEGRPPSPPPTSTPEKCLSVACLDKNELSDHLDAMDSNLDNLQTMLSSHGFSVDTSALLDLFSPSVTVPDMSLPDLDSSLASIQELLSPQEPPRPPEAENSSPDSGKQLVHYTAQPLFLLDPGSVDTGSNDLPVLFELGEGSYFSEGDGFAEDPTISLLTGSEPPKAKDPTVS
Chain of Hepatocyte nuclear factor 6 (Homo sapiens) (Q9UBC0 whole entry, looked up): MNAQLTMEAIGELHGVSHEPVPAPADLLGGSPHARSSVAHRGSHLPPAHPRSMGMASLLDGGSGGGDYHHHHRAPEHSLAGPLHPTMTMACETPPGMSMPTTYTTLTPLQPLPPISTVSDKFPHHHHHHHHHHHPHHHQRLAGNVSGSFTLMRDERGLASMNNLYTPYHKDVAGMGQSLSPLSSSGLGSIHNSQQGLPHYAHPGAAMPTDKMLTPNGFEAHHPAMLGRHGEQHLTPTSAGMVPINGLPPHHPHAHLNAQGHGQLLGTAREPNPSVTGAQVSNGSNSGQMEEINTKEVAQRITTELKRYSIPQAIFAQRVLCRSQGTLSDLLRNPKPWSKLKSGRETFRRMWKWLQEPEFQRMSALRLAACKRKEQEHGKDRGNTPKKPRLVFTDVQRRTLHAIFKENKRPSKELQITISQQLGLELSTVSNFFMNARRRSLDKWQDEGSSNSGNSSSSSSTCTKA
Chain of Transcription factor Sp1 (Homo sapiens) (P08047 whole entry, looked up, the tested form may be a part): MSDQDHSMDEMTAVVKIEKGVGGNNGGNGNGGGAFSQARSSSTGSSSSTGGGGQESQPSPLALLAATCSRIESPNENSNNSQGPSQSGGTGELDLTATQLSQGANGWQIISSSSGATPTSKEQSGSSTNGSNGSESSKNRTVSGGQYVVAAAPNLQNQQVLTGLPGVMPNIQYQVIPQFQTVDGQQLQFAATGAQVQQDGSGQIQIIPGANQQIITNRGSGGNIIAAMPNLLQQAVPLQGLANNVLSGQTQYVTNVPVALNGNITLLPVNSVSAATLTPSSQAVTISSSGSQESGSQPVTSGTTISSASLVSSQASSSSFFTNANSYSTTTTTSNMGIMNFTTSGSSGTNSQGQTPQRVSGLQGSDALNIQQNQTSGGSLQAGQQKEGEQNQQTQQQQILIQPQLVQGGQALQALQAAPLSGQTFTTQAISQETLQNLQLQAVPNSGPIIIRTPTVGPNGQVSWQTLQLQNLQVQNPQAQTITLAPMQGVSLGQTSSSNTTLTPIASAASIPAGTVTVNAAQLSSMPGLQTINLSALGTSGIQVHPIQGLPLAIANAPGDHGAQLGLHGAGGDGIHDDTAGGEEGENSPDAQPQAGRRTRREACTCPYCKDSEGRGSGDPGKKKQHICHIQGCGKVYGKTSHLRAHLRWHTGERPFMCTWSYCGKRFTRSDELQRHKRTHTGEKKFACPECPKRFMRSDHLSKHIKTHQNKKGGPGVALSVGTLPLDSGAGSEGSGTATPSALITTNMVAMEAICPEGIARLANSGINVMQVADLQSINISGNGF
Chain of Signal transducer and activator of transcription 3 (Homo sapiens) (P40763 whole entry, looked up): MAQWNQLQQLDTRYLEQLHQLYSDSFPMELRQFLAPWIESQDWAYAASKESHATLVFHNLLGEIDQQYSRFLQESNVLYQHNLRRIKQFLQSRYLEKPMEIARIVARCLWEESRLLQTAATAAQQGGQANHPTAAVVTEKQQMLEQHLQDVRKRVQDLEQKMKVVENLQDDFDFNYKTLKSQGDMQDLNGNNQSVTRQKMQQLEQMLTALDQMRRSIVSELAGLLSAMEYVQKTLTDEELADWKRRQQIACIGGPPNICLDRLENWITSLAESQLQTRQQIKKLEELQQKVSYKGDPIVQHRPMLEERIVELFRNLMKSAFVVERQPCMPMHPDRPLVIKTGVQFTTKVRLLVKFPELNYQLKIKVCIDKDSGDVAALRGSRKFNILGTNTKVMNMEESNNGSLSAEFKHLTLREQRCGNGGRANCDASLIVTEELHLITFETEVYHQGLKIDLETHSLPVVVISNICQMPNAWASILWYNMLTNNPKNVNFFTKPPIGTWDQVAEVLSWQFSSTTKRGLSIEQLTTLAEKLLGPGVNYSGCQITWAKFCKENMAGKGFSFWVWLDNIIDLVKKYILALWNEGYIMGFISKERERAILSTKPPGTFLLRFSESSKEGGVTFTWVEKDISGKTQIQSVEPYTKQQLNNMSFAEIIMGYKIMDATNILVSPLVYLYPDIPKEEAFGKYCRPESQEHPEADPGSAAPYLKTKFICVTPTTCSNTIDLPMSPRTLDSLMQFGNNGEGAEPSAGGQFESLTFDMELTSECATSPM
Chain of Hypoxia-inducible factor 1-alpha (Homo sapiens) (Q16665 whole entry, looked up): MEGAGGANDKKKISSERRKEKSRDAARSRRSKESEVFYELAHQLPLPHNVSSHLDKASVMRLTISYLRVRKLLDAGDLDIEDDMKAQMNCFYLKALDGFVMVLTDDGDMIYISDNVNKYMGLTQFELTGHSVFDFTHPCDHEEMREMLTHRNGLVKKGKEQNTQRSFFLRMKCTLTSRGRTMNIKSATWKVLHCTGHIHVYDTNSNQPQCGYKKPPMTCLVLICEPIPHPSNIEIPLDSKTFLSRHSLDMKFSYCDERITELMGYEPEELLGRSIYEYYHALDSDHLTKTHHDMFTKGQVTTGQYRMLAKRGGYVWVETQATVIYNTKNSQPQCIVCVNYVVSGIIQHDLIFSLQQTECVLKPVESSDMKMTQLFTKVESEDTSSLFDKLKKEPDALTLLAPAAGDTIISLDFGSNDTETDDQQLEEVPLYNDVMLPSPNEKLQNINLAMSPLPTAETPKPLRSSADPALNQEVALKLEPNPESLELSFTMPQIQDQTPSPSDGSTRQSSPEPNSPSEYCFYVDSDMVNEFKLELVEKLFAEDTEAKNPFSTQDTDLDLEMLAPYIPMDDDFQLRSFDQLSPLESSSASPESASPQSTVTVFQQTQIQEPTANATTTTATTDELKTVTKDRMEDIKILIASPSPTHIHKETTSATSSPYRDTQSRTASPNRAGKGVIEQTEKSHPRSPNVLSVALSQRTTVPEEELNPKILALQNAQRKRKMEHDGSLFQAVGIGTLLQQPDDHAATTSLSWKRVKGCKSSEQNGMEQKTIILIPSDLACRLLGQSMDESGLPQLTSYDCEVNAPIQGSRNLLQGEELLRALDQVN
Chain of Bile acid receptor (Homo sapiens) (Q96RI1 whole entry, looked up): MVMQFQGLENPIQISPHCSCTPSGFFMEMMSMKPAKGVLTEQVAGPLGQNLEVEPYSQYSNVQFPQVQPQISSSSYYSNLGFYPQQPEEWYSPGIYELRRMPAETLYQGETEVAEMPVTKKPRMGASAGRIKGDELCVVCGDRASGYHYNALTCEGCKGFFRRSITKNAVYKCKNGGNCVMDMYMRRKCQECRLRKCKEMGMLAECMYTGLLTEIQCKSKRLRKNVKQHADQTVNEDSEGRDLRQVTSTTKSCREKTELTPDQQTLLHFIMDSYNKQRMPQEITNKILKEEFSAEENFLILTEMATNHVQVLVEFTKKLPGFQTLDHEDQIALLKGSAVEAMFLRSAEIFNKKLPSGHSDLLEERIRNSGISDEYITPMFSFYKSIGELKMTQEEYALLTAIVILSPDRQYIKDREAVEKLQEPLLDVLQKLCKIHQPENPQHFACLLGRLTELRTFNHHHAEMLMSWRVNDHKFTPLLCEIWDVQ

Turning to `CCN(Cc1c(F)cccc1Cl)c1c([N+](=O)[O-])cc(C(F)(F)F)cc1[N+](=O)[O-]`, the compound was classed as inactive in [1], in test [2], in test [3], in test [4], in test [5] and in test [6]. For the same compound, the compound was classed as inactive in test [7], in [8], in test [9], in [13], in [14] and in [15]. Besides, the outcome in test [16], in test [17], in [18] and in test [19] was inactive. For the same compound, the AC50 in [10] was 7.72 µM (active); in [11], 7.64 µM (active); in [12], 1.26 µM (active).
Regarding `CCCCOC(=O)[C@@H](C)Oc1ccc(Oc2ccc(C(F)(F)F)cn2)cc1`, the result in test [2], in [20], in test [3], in test [4], in test [5] and in [6] was inactive. Further, the call in [7], in [8], in [9], in test [10], in test [11] and in test [13] was inactive. The outcome in test [14], in test [15], in [16], in test [17], in [18] and in test [19] was inactive. Besides, the AC50 in [12] was 50 µM (active).
Take `CCCCC(CC)CN1C(=O)C2C3C=CC(C3)C2C1=O` (configuration not stated): the outcome in test [1], in test [20], in test [3], in test [4], in test [5] and in [7] was inactive. Besides, the call in [8], in test [11], in test [15], in [16], in test [17] and in test [18] was inactive. Further, the compound was classed as inactive in test [19]. The AC50 in [6] is 50 µM (active); in [9], 68.5 µM (active); in [10] it was 50 µM (active); in test [12], 3.79 µM (active); in test [13], 50 µM (active); in test [14] it was 34 µM (active).
